Sampled rows, rich in hits. Any-hit rate of the full collection: about 18%.
TDP1 cell CPT – qHTS for Inhibitors of human tyrosyl-DNA phosphodiesterase 1 (TDP1): qHTS in cells in presence of CPT; 420,000 compounds, 12% hits; Potency, µM (series often up to 46.2 µM), for inactives: top-dose activity change, negative = growth inhibition, actives largely listed as inhibitors; chicken DT40 Tdp1-/-;hTDP1 cells + 20 nM CPT, ATP luminescence, 48 h; note: potency is the fitted concentration of half-maximal effect; % is set by controls: 0 for no effect and ±100 for the full control effect; nearly all actives have a fitted effect of over 55% in size
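Chicken DT40 Tdp1-/- cells complemented with human TDP1, 400 cells/well, exposed to compounds plus 20 nM camptothecin for at least 48 h at 37 C; viability read as ATP content by CellTiter-Glo luminescence.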
TDP1 block – qHTS Assay for Inhibitors of Tyrosyl-DNA Phosphodiesterase (TDP1) | Tyrosyl-DNA phosphodiesterase 1 (Homo sapiens), Q9NUW8 | recombinant TDP1, AlphaScreen DNA substrate cleavage | Potency, µM (doses to about 130 µM), for inactives: at the top dose activity change, negative = inhibition, actives largely listed as inhibitors | 350,000 compounds, 0.28% hits | AID 485290, 2010; note: potency is the fitted concentration of half-maximal effect; % is set by controls: 0 for no effect and ±100 for the full control effect; nearly all actives have a fitted effect of over 40% in size
Target sequence (Q9NUW8 whole entry, looked up): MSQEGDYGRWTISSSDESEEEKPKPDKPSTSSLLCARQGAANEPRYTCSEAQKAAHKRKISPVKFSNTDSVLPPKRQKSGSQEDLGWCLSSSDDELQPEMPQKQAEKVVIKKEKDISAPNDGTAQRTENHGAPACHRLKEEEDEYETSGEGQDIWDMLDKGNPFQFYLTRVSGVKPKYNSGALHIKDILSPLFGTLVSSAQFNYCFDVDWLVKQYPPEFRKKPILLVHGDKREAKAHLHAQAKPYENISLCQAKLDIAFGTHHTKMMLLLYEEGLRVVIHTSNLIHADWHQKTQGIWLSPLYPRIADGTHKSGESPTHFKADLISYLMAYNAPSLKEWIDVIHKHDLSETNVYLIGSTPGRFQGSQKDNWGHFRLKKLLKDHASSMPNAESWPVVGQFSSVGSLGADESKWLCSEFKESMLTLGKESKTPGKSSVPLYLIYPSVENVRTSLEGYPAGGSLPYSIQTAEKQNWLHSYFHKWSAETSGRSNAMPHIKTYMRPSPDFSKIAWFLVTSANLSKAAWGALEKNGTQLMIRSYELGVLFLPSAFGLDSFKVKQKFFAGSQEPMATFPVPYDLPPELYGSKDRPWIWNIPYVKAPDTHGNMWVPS
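AlphaScreen read-out: signal falls as enzyme removes the 3' tyrosine-FITC from a 5'-biotinylated DNA oligo (15 nM, 5 min, RT). Enzyme was E. coli-made recombinant Tdp1 at 1 nM, exposed to compound for 15 min beforehand; beads 10 ug/ml, 10 min.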
TGFb inhibitor – qHTS for Inhibitors of TGF-b. Potency, µM (series often up to 46.1 µM), for the others: top-dose activity, negative = inhibition, usual class: inhibitors. 410,000 compounds, 1.2% hits. HepG2 CAGA-GFP TGF-b/SMAD3 reporter, GFP fluorescence, 18 h; TGF-beta stimulated, 500 pg/mL final. AID 588855, 2011; note: potency is the fitted concentration of half-maximal effect; % is set by controls: 0 for no effect and ±100 for the full control effect; nearly all actives have a fitted effect of over 65% in size
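Read-out: total well GFP (ex488/em500-530) summed from mean per-cell fluorescence. Cells: HEPG2 CAGA-GFP, 1% FBS DMEM, 18 h at 37 degrees C with 500 pg/mL final TGF-beta. Unstimulated wells served as the full-inhibition control; stimulated DMSO wells = 0%.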
HepG2 viability – qHTS for Inhibitors of TGF-b: Cytotox Counterscreen | HepG2 CAGA-GFP viability, ATP luminescence, 18 h | 410,000 compounds, 0.76% hits | Potency, µM (titrated, usually from 46.1 µM), for the others: top-dose activity change, negative = cytotoxicity, hits mostly cytotoxic; note: potency is the fitted concentration of half-maximal effect
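CellTiter-Glo luminescence gave cytotoxicity after 18 hours at 37 degrees C. The cells were HepG2 CAGA-GFP in 1% FBS DMEM, stimulated with 500 pg/mL TGF-beta after compound addition. %Activity was normalised to no-cell wells (complete cell-killing) and DMSO (no toxicity), and curves were fitted and classified.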
IL1B secr inh – qHTS for Inhibitors of Inflammasome Signaling: IL-1-beta AlphaLISA Primary Screen; THP-1 LPS/ATP IL-1B secretion, AlphaLISA, 16 h; active compounds read low; activity change, % at 57.5 µM; 360,000 compounds, 4.7% hits; AID 743279, 2014; in the data active = activity change below about -50%; inconclusive = mostly about -30% to -49%; note: % is set by controls: 0 for no effect and ±100 for the full control effect
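Secreted IL-1B measured by AlphaLISA bead assay after 16 h compound exposure of THP-1 cells; compounds (final up to 57.5 uM) added 1 h before LPS (250 ng/mL) and ATP (1.25 mM) stimulation; lower signal means less secretion.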
TDP1 cell noCPT – qHTS for Inhibitors of human tyrosyl-DNA phosphodiesterase 1 (TDP1): qHTS in cells in absence of CPT | DT40 Tdp1-/- hTDP1 cells, no CPT, ATP luminescence, 48 h | Potency, µM (highest dose often 46.2 µM), for inactives: at the highest dose activity change, negative = growth inhibition, hits mostly inhibitors | 420,000 compounds, 15% hits; note: potency is the fitted concentration of half-maximal effect; % is set by controls: 0 for no effect and ±100 for the full control effect; nearly all actives have a fitted effect of over 55% in size
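Chicken DT40 Tdp1-/- cells stably complemented with human TDP1 were seeded at 400 cells/well with DMSO in place of 20 nM camptothecin. After compound pinning, cells grew at least 48 hr at 37 °C; viability read by CellTiter-Glo luminescence.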
* = called active by the depositor; ? = inconclusive; / = not tested or not shown; ! = not confirmed by another sample; [ ] = remark or other dose. Unless noted, calls come from the whole dose curve; as a rule, active = well fitted curve in the direction sought with a large enough effect; inconclusive = small, poorly fitted or top-dose-only effect, or another doubt; inactive = no such curve, though single readings can be large; an effect the other way counts as inactive or inconclusive.

SMILES	TDP1 cell CPT	TDP1 block	TGFb inhibitor	HepG2 viability	IL1B secr inh	TDP1 cell noCPT
O=NN1CCCC1c1cccnc1 (stereo unspecified)	-1%	5%	/	/	/	10%
Cc1cccc(-n2c(O)c(/C=C/C=Nc3ccccc3)c(=O)[nH]c2=O)c1	-15%	2%	104%	-2%	0	?
CCOC(=O)[C@]12Cc3cc(OC)ccc3[C@H]1N(C)C(=O)c1ccccc12	-27%	/	/	/	?	?
Cc1cc(Br)cn2c(CC(=O)N3CCCCC3)c(-c3ccc(F)cc3)nc12	?	/	/	/	29	16µM*
CCOP(=S)(OCC)Oc1nc(Cl)c(Cl)cc1Cl	0%	50µM*!	-5%	-19%	0	-4%
CCOP1(=S)Oc2cc3c(cc2C(C(=O)OC)(C(F)(F)F)O1)OCO3 (stereo unspecified)	13µM*	-2%	1%	8%	-5	?
CCc1ccc(NP(=O)(Oc2ccccc2F)Oc2ccccc2F)cc1	?	6%	18µM*	-104%	-102*	?
O=C(Nc1ccccc1)C1=C[C@H](c2ccccc2)C[C@H](OCCCCO)O1	16µM*	/	-19%	-6%	-19	?
COc1cc(OC)c(NS(=O)(=O)c2cc(-c3cnc(C4CC4)o3)ccc2C)cc1Cl	13µM*	9%	?	-30%	/	6.5µM*
CN1CCN(c2cc3c(nn2)Oc2ccccc2N3C)CC1	8%	-12%	/	/	/	?
O=C(c1cccc(Cl)c1)C1CCCN(Cc2ccon2)C1 (stereo unspecified)	?	-2%	-18%	-18%	8	?
COc1ccc(CN2Cc3cnnn3-c3ccccc3C2C#N)cc1 (stereo unspecified)	1.8µM*	/	?	11µM*	-102*	1.8µM*
O=C(CNC(=O)c1cccs1)OCC(=O)c1ccc([N+](=O)[O-])cc1	16µM*	9%	4%	3%	-89*	?
CCCCCCCCCCCCCCCCOC[C@@H](O)COP(=O)([O-])OCC[N+](C)(C)C	-15%[4.12 µM]	4%	/	/	/	0%[4.12 µM]
COC(=O)C1=C(c2ccc(S(C)(=O)=O)cc2)C[C@@H]2CC[C@H]1N2C(=O)NCc1cccc2ccccc12	29µM*	/	14%	7%	-11	/
Cc1ccc(NP(=O)(Nc2ccc(C)cc2)Oc2ccccc2)cc1	5%	3%	-25%	-12%	-71*	?
CCCCCCn1c(=O)c(C(=O)Nc2c(C)n(C)n(-c3ccccc3)c2=O)c(O)c2ccccc21	5.2µM*	/	4%	-15%	17	6.5µM*
CC1=CC(O)C(O)C2(C)C1CC1OC(=O)C(O)C3C(C)C(O)C4(O)OCC13C42 (stereo unspecified)	-23%	/	?	-12%	38	-20%
O=C1NC(=O)C(=Cc2csc3ccccc23)C(=O)N1	16µM*	/	-4%	6%	-21	18µM*
CCN1CCN(c2cc(N3CCCC3)c(F)cc2[N+](=O)[O-])CC1	?	-8%	0%	-26%	-7	16µM*
COc1ccccc1C(=O)C1CCCN(Cc2cnc(C)s2)C1 (stereo unspecified)	?	1%	19%	5%	19	21µM*
CC(CO)NC(=O)C1C=C2c3cccc4[nH]cc(c34)CC2N(C)C1 (stereo unspecified)	/	6%	/	/	/	/
CCCCOCC1CO1 (stereo unspecified)	/	-11%	/	/	/	/
C#CCN(C[C@@H]1[C@@H](OC(=O)Nc2c(C)noc2C)[C@@H](OC(=O)Nc2c(C)noc2C)Cn2c(=O)n(CCCCCC)c(=O)n21)S(=O)(=O)c1ccc(C)cc1	18µM*	/	-26%	-16%	-59*	21µM*
COC(=O)C1=C(c2ccc(OCc3ccccc3)cc2)C[C@@H]2CC[C@H]1N2C(=O)NCc1ccccc1OC	16µM*	/	?	-52%	-4	8.2µM*
SMILES	TDP1 cell CPT	TDP1 block	TGFb inhibitor	HepG2 viability	IL1B secr inh	TDP1 cell noCPT
CCOc1ccccc1NC(=O)NCc1ccc2c(c1)CCN2C(=O)c1ccccc1	23µM*	8%	?	-17%	/	16µM*
CCN(CCNc1ccc([N+](=O)[O-])c2cccnc12)S(=O)(=O)c1ccccc1	-5%	3%	-18%	-6%	15	-10%
CN1CCc2nc(N)c(C#N)c(-c3ccccc3)c2C1	1%	0%	14%	12%	30	-12%
CCCCCn1c(=O)c(C(=O)NCc2ccccc2Cl)c(O)c2ccccc21	?	/	5%	17%	-2	?
COc1ccc(C(=O)C2CCCN(CC3CCCCC3)C2)cc1OC (stereo unspecified)	?	/	?	-20%	-11	?
CC(=O)[C@H]1CC[C@H]2C3CC[C@H]4C[C@](C)(O)CC[C@]4(C)C3CC[C@]12C (stereo partly specified)	/	4%	/	/	/	/
Cc1ccc(NC(=O)c2ncn(CCCNCCN3CCOCC3)n2)cc1C	-13%	/	-1%	-15%	-2	-12%
O=C1CS[C@@H](c2ccccc2Cl)c2cc(Cl)ccc2N1	-8%	11%	/	/	/	?
CN(C)[C@H](Cc1ccccc1)c1ccccc1	-2%	/	/	/	/	-14%
O=C(Nc1ccc2c(c1)OCCO2)c1cccn(Cc2cccc([N+](=O)[O-])c2)c1=O	?	10%	?	-36%	/	13µM*
O=C(NN1C(=O)C2C3C=CC(C4CC34)C2C1=O)c1cccc(Br)c1 (stereo unspecified)	-25%	1%	0%	82%	0	?
COc1ccccc1NC(=O)N(Cc1ccc2c(c1)OCO2)C1CCN(Cc2ccccc2)CC1	4.6µM*	1%	8.9µM*	-29%	/	5.2µM*
COc1cccc(-n2c(=S)[nH]c3ccccc3c2=O)c1	-1%	-2%	-6%	5%	4	?
Cc1ccc2ccccc2c1C	/	6%	/	/	/	/
